Where “and” joins values, the source holds several entries; their conditions need not be identical. Equal entries are not always repeated. Some structures have more than one record in an assay (separate samples or runs), and their calls can disagree. Calls of active or inactive are those of the source. How the source made its calls: active means hit-call score of the fitted dose curve at least 0.9, where 1 is the maximum; inactive means score below 0.9.
tested on: not listed separately; experiment: ATG_MRE_CIS: Attagene CIS-FACTORIAL HepG2 Assay for human Metal Responsive Element (MRE) (AID 2282954); conditions: HepG2 MRE cis-reporter transcription, Attagene multiplex; actives raise or lower the signal
Outline: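 Transient MRTU transfection of HepG2 (FuGene 6); 24 h dosing; total RNA → oligo(dT) RT, PCR, 6-FAM primer extension, HpaI cut, CE. Bidirectional fit vs DMSO.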

outcome, inactive:
c1ccc2c(c1)CCC2, CN(Cc1cnc2nc(N)nc(N)c2n1)c1ccc(C(=O)N[C@@H](CCC(=O)O)C(=O)O)cc1, O=C1c2ccc(O)c(O)c2C(=O)c2c(O)ccc(O)c21, Cc1ccc(C(=O)c2ccccc2)cc1, Nc1ccc(O)c(C(=O)O)c1, CC[N+](CC)(CC)Cc1ccccc1, CCCCC(CC)C(=O)OCCOCCOCCOCCOC(=O)C(CC)CCCC (stereo unspecified), c1cnc2c(c1)ccc1cccnc12, CN(C)CCOC(c1ccccc1)c1ccccc1, C[C@]12CC[C@@H]3c4ccc(O)cc4CC[C@H]3[C@@H]1CC[C@@H]2OC(=O)CCC1CCCC1, Cc1cc(=O)oc2cc(O)ccc12, FC(OC(F)(F)C(F)(F)C(F)(F)F)C(F)(F)F (stereo unspecified), COCN(COC)c1nc(N(COC)COC)nc(N(COC)COC)n1, CC=O, CCCCCCCCCCCCCCC, Cc1ccccc1C(OCCN(C)C)c1ccccc1 (stereo unspecified), CC(=O)Nc1ccc(O)cc1, CC(C)CCOCCC(C)C, CCc1ccccc1O, O=P(O)(O)CCC(F)(F)C(F)(F)C(F)(F)C(F)(F)C(F)(F)C(F)(F)F, Nc1ccn([C@@H]2O[C@H](CO)[C@@H](O)C2O)c(=O)n1 (stereo partly specified), CC1=NN(c2ccccc2)C(=O)C1, CC(C)C=O, Cc1ccc(S(=O)(=O)O)cc1, Cc1cc(Cc2cc(C)cc(C(C)(C)C)c2O)c(O)c(C(C)(C)C)c1, Cc1ccc(N=Nc2c(O)ccc3ccccc23)c(C)c1, O=C1OC(=O)c2cc(-c3ccc4c(c3)C(=O)OC4=O)ccc21, O=C1c2ccccc2C(=O)c2c(O)c(O)cc(O)c21, CCC(=O)O

AC50, active:
CCCCCCCCCCCC(=O)NCCCN(C)C 19.8 µM, CCCCc1oc2ccccc2c1C(=O)c1cc(I)c(OCCN(CC)CC)c(I)c1 18.3 µM, O=C(O)C(F)(F)OC(F)(F)C(F)(F)OC(F)(F)C(F)(F)OC(F)(F)C(F)(F)C(F)(F)C(F)(F)F 31.4 µM and 28.9 µM, O=C1Cc2ccccc2N1c1c(Cl)cccc1Cl 91.5 µM, CN(C)c1ccc(C(=C2C=CC(=[N+](C)C)C=C2)c2ccccc2)cc1 1.46 µM and 1.3 µM, Cc1ccccc1C(OCCN(C)C)c1ccccc1 (stereo unspecified) 151 µM, O=C(CCCN1CCC(O)(c2ccc(Cl)cc2)CC1)c1ccc(F)cc1 33.4 µM, O=S(=O)(c1ccc(OCc2ccccc2)cc1)c1ccccc1O 40.9 µM

tested on: not listed separately; experiment: ATG_PBREM_CIS: Attagene CIS-FACTORIAL HepG2 Assay for human Phenobarbital-responsive Enhancer Module (PBREM) (AID 2282955); conditions: HepG2 PBREM cis-reporter, Attagene multiplexed transcription; actives raise or lower the signal
Outline: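 Cells were transfected with cis-element reporter units and treated for 24 h, after which RNA was extracted and reporter transcripts measured by RT-PCR and capillary electrophoresis.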

outcome, inactive:
c1ccc2c(c1)CCC2, CC(C)(C)c1ccc(O)c(O)c1, CN(Cc1cnc2nc(N)nc(N)c2n1)c1ccc(C(=O)N[C@@H](CCC(=O)O)C(=O)O)cc1, CCCCCCCCCCCC(=O)NCCCN(C)C, O=C1c2ccc(O)c(O)c2C(=O)c2c(O)ccc(O)c21, Cc1ccc(C(=O)c2ccccc2)cc1, O=C(O)C(F)(F)OC(F)(F)C(F)(F)OC(F)(F)C(F)(F)OC(F)(F)C(F)(F)C(F)(F)C(F)(F)F, CC[N+](CC)(CC)Cc1ccccc1, C[C@]12CC[C@@H]3c4ccc(O)cc4CC[C@H]3[C@@H]1CC[C@@H]2OC(=O)CCC1CCCC1, Cc1cc(=O)oc2cc(O)ccc12, FC(OC(F)(F)C(F)(F)C(F)(F)F)C(F)(F)F (stereo unspecified), COCN(COC)c1nc(N(COC)COC)nc(N(COC)COC)n1, CC=O, CC(=O)Nc1ccc(O)cc1, CC(C)CCOCCC(C)C, CCc1ccccc1O, O=P(O)(O)CCC(F)(F)C(F)(F)C(F)(F)C(F)(F)C(F)(F)C(F)(F)F, Nc1ccn([C@@H]2O[C@H](CO)[C@@H](O)C2O)c(=O)n1 (stereo partly specified), CC(C)C=O, Cc1ccc(N=Nc2c(O)ccc3ccccc23)c(C)c1, O=C1OC(=O)c2cc(-c3ccc4c(c3)C(=O)OC4=O)ccc21, O=C1c2ccccc2C(=O)c2c(O)c(O)cc(O)c21

AC50, active:
O=C1Cc2ccccc2N1c1c(Cl)cccc1Cl 1.23 µM, CCCCC(CC)C(=O)OCCOCCOCCOCCOC(=O)C(CC)CCCC (stereo unspecified) 27.6 µM, Cc1cc(=O)oc2cc(O)ccc12 42.3 µM, Cc1cc(Cc2cc(C)cc(C(C)(C)C)c2O)c(O)c(C(C)(C)C)c1 151 µM

target: Paired box protein Pax-6 (Homo sapiens) (UniProt P26367); experiment: ATG_Pax6_CIS: Attagene CIS-FACTORIAL HepG2 Assay for human Paired Box 6 (PAX6) (AID 2282956); conditions: HepG2 CIS-FACTORIAL PAX6 reporter transcription, RNA readout; actives raise or lower the signal
Outline: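 HepG2 cells transiently transfected with cis-promoter-driven multiplexed reporter units sensing endogenous transcription factor activity; 24 h chemical exposure. Reporter mRNA quantified by RT-PCR, 6-FAM labelling, HpaI digestion and capillary electrophoresis; bidirectional fit versus DMSO baseline.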

Sequence of Paired box protein Pax-6 (Homo sapiens) (P26367 whole entry, looked up): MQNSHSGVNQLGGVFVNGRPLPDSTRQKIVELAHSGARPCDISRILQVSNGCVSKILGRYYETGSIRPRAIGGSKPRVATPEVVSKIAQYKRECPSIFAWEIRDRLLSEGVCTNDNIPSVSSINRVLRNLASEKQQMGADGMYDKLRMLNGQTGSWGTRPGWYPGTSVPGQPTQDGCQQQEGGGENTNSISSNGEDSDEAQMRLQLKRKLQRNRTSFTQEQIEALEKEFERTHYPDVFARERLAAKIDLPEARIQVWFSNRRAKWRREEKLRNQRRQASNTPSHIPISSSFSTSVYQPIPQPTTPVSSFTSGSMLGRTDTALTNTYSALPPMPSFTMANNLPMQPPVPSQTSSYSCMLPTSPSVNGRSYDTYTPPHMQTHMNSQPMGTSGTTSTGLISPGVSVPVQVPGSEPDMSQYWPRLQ

outcome, inactive:
c1ccc2c(c1)CCC2, CC(C)(C)c1ccc(O)c(O)c1, CN(Cc1cnc2nc(N)nc(N)c2n1)c1ccc(C(=O)N[C@@H](CCC(=O)O)C(=O)O)cc1, O=C1c2ccc(O)c(O)c2C(=O)c2c(O)ccc(O)c21, Cc1ccc(C(=O)c2ccccc2)cc1, Nc1ccc(O)c(C(=O)O)c1, CC[N+](CC)(CC)Cc1ccccc1, O=C1Cc2ccccc2N1c1c(Cl)cccc1Cl, CCCCC(CC)C(=O)OCCOCCOCCOCCOC(=O)C(CC)CCCC (stereo unspecified), c1cnc2c(c1)ccc1cccnc12, CN(C)CCOC(c1ccccc1)c1ccccc1, C[C@]12CC[C@@H]3c4ccc(O)cc4CC[C@H]3[C@@H]1CC[C@@H]2OC(=O)CCC1CCCC1, Cc1cc(=O)oc2cc(O)ccc12, FC(OC(F)(F)C(F)(F)C(F)(F)F)C(F)(F)F (stereo unspecified), COCN(COC)c1nc(N(COC)COC)nc(N(COC)COC)n1, CC=O, CCCCCCCCCCCCCCC, Cc1ccccc1C(OCCN(C)C)c1ccccc1 (stereo unspecified), CC(=O)Nc1ccc(O)cc1, CC(C)CCOCCC(C)C, CCc1ccccc1O, O=P(O)(O)CCC(F)(F)C(F)(F)C(F)(F)C(F)(F)C(F)(F)C(F)(F)F, Nc1ccn([C@@H]2O[C@H](CO)[C@@H](O)C2O)c(=O)n1 (stereo partly specified), CC1=NN(c2ccccc2)C(=O)C1, CC(C)C=O, Cc1ccc(S(=O)(=O)O)cc1, Cc1cc(Cc2cc(C)cc(C(C)(C)C)c2O)c(O)c(C(C)(C)C)c1, Cc1ccc(N=Nc2c(O)ccc3ccccc23)c(C)c1, O=C1OC(=O)c2cc(-c3ccc4c(c3)C(=O)OC4=O)ccc21, O=C1c2ccccc2C(=O)c2c(O)c(O)cc(O)c21, CCC(=O)O

AC50, active:
CC(C)(C)c1ccc(O)c(O)c1 99.1 µM and 57.3 µM, CCCCCCCCCCCC(=O)NCCCN(C)C 19.6 µM, CCCCc1oc2ccccc2c1C(=O)c1cc(I)c(OCCN(CC)CC)c(I)c1 20.2 µM, O=C(O)C(F)(F)OC(F)(F)C(F)(F)OC(F)(F)C(F)(F)OC(F)(F)C(F)(F)C(F)(F)C(F)(F)F 25.9 µM and 29.1 µM, CN(C)c1ccc(C(=C2C=CC(=[N+](C)C)C=C2)c2ccccc2)cc1 1.43 µM and 1.44 µM, O=C(CCCN1CCC(O)(c2ccc(Cl)cc2)CC1)c1ccc(F)cc1 51.2 µM, O=S(=O)(c1ccc(OCc2ccccc2)cc1)c1ccccc1O 33.4 µM

Source: PubChem BioAssay (EPA / NIEHS)
